Experimental data: PubChem BioAssay (NCATS)
Where “and” joins values, the source holds several entries; their conditions need not be identical. Equal entries are not always repeated. Records with an inconclusive call do not appear. A call without a number means that no potency is given here. Calls of active or inactive are those of the source. Unless noted, calls come from the whole dose curve; as a rule, active = well fitted curve in the direction sought with a large enough effect; inconclusive = small, poorly fitted or top-dose-only effect, or another doubt; inactive = no such curve, though single readings can be large; an effect the other way counts as inactive or inconclusive.

Columns and labels:
[1] = Cell Viability - BJ (AID 421; calls by dose curve;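 note: potency is the fitted concentration of half-maximal effect; cells exposed to compound for 40 hours at 37 °C before readout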); settings: BJ fibroblast viability, qHTS
In short: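 Luminescent ATP signal (CellTiter-Glo, 20 min at room temperature) served as the read-out of viable BJ cells after 40 hours of compound treatment. Responses were scaled between DMSO and 100 uM tamoxifen, and AC50 values were obtained by Hill modeling.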

[2] = Cell Viability - HepG2 (AID 433; calls by dose curve;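 note: potency is the fitted concentration of half-maximal effect; potency for ATP loss meaning cytotoxicity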); settings: qHTS
In short: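 In this qHTS format, a 40 h, 37 °C compound incubation of HepG2 cells in complete medium precedes a 20 min CellTiter-Glo step at room temperature. Tamoxifen and doxorubicin serve as positive controls; Hill-equation fits yield AC50.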

[3] = biological target: Mitogen-activated protein kinase 10 (Mus musculus) (UniProt Q61831); assay: JNK3 AlphaScreen Assay (AID 530; active = well fitted curve in either direction with a large enough effect, not every such curve was filed as active;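 note: kinase came from lysate of stimulated human HepG2 cells; signal reports phosphorylation of biotinylated GST-cJun 1-79 at Ser73 with 10 µM ATP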); settings: JNK3 lysate, c-Jun phosphorylation; series mostly up to 11.4 µM
In short: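 Biotinylated GST-cJun(1-79) served as substrate for JNK3 in HepG2 lysates stimulated with IL-1beta and TNF-alpha. ATP was 10 uM final, pH 7.6. Ser73 phosphorylation was quantified by AlphaScreen (680 nm excitation).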

[4] = Cell Viability - N2a (AID 540); settings: N2a mouse neuroblastoma cell viability; activity change, negative = cytotoxicity: at 92.2 µM (top of the series); note: nearly all actives have a fitted effect of over 45% in size
In short: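 In this qHTS cytotoxicity screen, ATP-dependent luciferase luminescence reports viable N2a cells after a 40 hr compound exposure in complete culture medium. Potencies are AC50 values from standard Hill equation fits.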

[5] = Cell Viability - H-4-II-E (AID 543); settings: H-4-II-E rat hepatoma viability; series mostly up to 92.2 µM; note: nearly all actives have a fitted effect of over 35% in size
In short: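 AC50 from Hill-modelled qHTS concentration-response curves. H-4-II-E rat hepatoma cells in complete medium, 40 hr exposure at 37 °C, viability by CellTiter-Glo ATP luminescence.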

[6] = MultiTox-Fluor Cytotoxicity Assay - LYMP1-002 - Live Cells (AID 955); settings: LYMP1-002 lymphoblastoid live-cell protease fluorescence viability; series mostly up to 46.1 µM;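 note: cells exposed to compound for 16 hours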
In short: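 In this qHTS viability format, lymphoblastoid cells (LYMP1-002, human) received compound for 16 hr at 37 C. Fluorogenic GF-AFC cleavage by viable cells was detected at 405/510 nm after 1 h at room temperature.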

[7] = MultiTox-Fluor Cytotoxicity Assay - LYMP1-002 - Dead Cells (AID 960); settings: LYMP1-002 lymphoblastoid cells, dead-cell protease fluorescence; series mostly up to 46.1 µM; note: nearly all actives have a fitted effect of over 60% in size
In short: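 Concentration-dependent increases in membrane-leaked protease activity are quantified in LYMP1-002 cells after 16 hr treatment; values are normalized against DMSO and tetraoctylammonium bromide (15 uM) controls and AC50 derived by Hill modeling.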

[8] = Cell Viability - LYMP1-003 - Assay at 40 hr (AID 964); settings: LYMP1-003 lymphoblastoid viability; series mostly up to 92.2 µM; note: nearly all actives have a fitted effect of over 60% in size
In short: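 Acute toxicity is scored as a concentration-dependent loss of intracellular ATP in LYMP1-003 cells (2500/well, complete medium) after 40 hr at 37 C, measured by CellTiter-Glo luminescence; AC50 values derive from standard Hill modelling.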

[9] = Cell Viability - LYMP2-004 (AID 966); settings: LYMP2-004 lymphoblastoid cell viability, qHTS; series mostly up to 92.2 µM;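 note: cells exposed to compound for 24 h; nearly all actives have a fitted effect of over 65% in size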
In short: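 Viable-cell number estimated from ATP luminescence (CellTiter-Glo) in 2500 human lymphoblastoid cells/well after 24 hr at 37 C with compound. AC50 fitted to the standard Hill equation.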

[10] = Cell Viability - LYMP2-013 (AID 970); settings: LYMP2-013 lymphoblastoid cells viability; series mostly up to 92.2 µM;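 note: cells exposed to compound for 24 h at 37 °C; nearly all actives have a fitted effect of over 55% in size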
In short: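 In complete culture medium, human lymphoblastoid cells were dosed for 24 hr at 37 C, with tetraoctylammonium bromide (6.4pM to 92 uM) as positive control. Viability reflects luciferase-based ATP signal; AC50 derived from concentration-response curves.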

[11] = Cell Viability - LYMP2-002 (AID 977); settings: LYMP2-002 lymphoblastoid cell viability, qHTS; series mostly up to 92.2 µM;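 note: compound exposure lasted 24 h at 37 °C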
In short: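 In this qHTS viability screen, 2500 human lymphoblastoid cells per well receive compound for 24 hr at 37 C, and luciferase-based ATP luminescence gives the viability signal. Tetraoctylammonium bromide serves as positive control.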

[12] = Cell Viability - LYMP2-016 (AID 984); settings: LYMP2-016 lymphoblastoid cell viability, qHTS; series mostly up to 92.2 µM;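 note: cells exposed to compound for 24 hours at 37 °C; nearly all actives have a fitted effect of over 55% in size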
In short: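 Concentration-dependent ATP depletion measured in LYMP2-016 lymphoblastoid cells, 24 h, 37 C; luciferase-based luminescent detection; Hill-equation AC50.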

[13] = Cell Viability - LYMP2-018 (AID 985); settings: LYMP2-018 lymphoblastoid cells, viability (qHTS); series mostly up to 92.2 µM; note: nearly all actives have a fitted effect of over 50% in size
In short: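 In this qHTS viability assay, cells are treated for 24 hr and cellular ATP is quantified by luciferase-based luminescence, with tetraoctylammonium bromide as positive control.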

[14] = Cell Viability - LYMP2-020 (AID 986); settings: series mostly up to 92.2 µM;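 note: cells exposed to compound for 24 h at 37 °C; nearly all actives have a fitted effect of over 55% in size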
In short: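 Cells at 2500 per well receive a 24 hr compound exposure at 37 C. Viability is measured as ATP-dependent luciferase luminescence, with AC50 modeled from qHTS concentration-response curves.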

[15] = Cell Viability - LYMP2-022 (AID 987); settings: LYMP2-022 lymphoblastoid cell viability; series mostly up to 92.2 µM; note: nearly all actives have a fitted effect of over 55% in size
In short: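 In this qHTS cytotoxicity screen, compound titrations were incubated 24 hr at 37 C with human lymphoblastoid cells in complete medium. Luciferase-based ATP luminescence provided the viability signal.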

[16] = qHTS assay for small molecule antagonists of retinoid X receptor alpha signaling (AID 588546; active = well fitted inhibition curve with a large enough effect in the signal ratio, with a control signal flat, not every such curve was filed as active; the % refers to the signal ratio;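 note: cells stimulated with 9-cis-retinoic acid as agonist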); settings: HEK293T RXRa-UAS-bla, beta-lactamase ratio, antagonist mode; measured here: W530 green channel, cytotoxicity proxy
In short: (§1)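 Beta-lactamase reporter inhibition, read as CCF4 fluorescence ratio (ex 405, em 460/530 nm) after 2 h at RT. HEK293T UAS-bla cells, 2500/well, were stimulated with 9-cis-RA at 500 or 100 nM final alongside test compound for 18 h at 37 C.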

[17] = biological target: Retinoic acid receptor RXR-alpha (Homo sapiens) (UniProt P19793); assay: as above; settings: HEK293T RXRa-UAS-bla, beta-lactamase ratio, antagonist mode
Chain of Retinoic acid receptor RXR-alpha (Homo sapiens) (P19793 whole entry, looked up): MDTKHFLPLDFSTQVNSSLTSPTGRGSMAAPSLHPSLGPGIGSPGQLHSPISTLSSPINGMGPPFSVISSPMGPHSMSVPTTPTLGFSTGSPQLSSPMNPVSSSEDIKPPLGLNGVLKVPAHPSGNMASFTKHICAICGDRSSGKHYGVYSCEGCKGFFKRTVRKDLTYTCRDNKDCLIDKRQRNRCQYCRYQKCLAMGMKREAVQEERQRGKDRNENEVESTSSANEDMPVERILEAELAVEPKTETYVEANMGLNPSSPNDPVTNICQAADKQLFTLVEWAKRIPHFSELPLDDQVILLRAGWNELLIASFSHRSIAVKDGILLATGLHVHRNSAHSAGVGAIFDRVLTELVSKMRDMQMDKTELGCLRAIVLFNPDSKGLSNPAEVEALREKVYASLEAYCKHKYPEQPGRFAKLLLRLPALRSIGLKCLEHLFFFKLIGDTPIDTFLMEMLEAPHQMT
In short: as §1

[18] = biological target: Thyroid hormone receptor beta (Homo sapiens) (UniProt P10828); assay: qHTS assay for small molecule antagonists of thyroid hormone receptor beta signaling (AID 588547; active = well fitted inhibition curve with a large enough effect in the signal ratio, with a control signal flat, not every such curve was filed as active; the % refers to the signal ratio;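 note: cells stimulated with 0.4 nM T3 agonist during compound exposure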); settings: TR-UAS-bla HEK293, beta-lactamase ratio, antagonist mode, 18 h
Chain of Thyroid hormone receptor beta (Homo sapiens) (P10828 whole entry, looked up): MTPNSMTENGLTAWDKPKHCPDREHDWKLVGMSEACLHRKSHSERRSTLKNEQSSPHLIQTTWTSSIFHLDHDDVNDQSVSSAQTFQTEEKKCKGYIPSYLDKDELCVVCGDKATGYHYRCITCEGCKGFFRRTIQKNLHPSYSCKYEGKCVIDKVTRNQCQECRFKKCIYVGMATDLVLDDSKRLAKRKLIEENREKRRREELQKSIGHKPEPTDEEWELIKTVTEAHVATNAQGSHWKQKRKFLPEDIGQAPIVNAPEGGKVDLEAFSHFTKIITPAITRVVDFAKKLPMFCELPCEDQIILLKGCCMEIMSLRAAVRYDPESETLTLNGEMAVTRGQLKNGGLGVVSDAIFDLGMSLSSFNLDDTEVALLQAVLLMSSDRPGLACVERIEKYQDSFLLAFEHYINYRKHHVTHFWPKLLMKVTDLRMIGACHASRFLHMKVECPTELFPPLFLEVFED
In short: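 TR-UAS-bla GripTite HEK293 cells in 2% charcoal/dextran FBS medium were preincubated 4 h at 37 C, given compound (0.59 nM to 92 uM) plus 0.4 nM T3 (final) for 18 h, then CCF4 for 2 h at RT; Hill fit gave IC50.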

[19] = qHTS assay for environmental chemicals that activate the Aryl hydrocarbon Receptor (AhR) signaling pathway (AID 651777); settings: 1A2-DRE human hepatoma cells, luciferase, 24 h; activation: stronger effect = higher value; note: nearly all actives have a fitted effect of over 15% in size
In short: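 1A2-DRE human hepatoma reporter line; 1,200 cells/well; cmpd or DMSO 24 h, 37 C/5% CO2; One-Glo 30 min RT; luciferase lum.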

[20] = biological target: Nuclear receptor subfamily 1 group I member 2 (Rattus norvegicus) (UniProt Q9R1A7); assay: qHTS assay for small molecule activators of the rat pregnane X receptor (rPXR) signaling pathway (AID 651751; call rule not given here); settings: rPXR reporter cells, luciferase (One-Glo), 24 h
Chain of Nuclear receptor subfamily 1 group I member 2 (Rattus norvegicus) (Q9R1A7 whole entry, looked up): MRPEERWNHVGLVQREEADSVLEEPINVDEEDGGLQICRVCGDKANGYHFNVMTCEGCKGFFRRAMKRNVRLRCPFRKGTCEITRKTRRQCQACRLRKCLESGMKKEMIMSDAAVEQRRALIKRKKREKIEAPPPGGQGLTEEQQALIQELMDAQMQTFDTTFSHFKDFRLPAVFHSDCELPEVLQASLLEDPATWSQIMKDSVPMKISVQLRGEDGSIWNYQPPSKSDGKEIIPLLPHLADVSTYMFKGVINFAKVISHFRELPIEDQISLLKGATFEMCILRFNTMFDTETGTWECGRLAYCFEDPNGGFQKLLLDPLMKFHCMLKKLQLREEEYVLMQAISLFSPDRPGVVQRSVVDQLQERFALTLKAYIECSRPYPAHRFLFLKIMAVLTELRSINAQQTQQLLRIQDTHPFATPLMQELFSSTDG

Compound	Potency [1]	Potency [2]	Potency [3]	activity change, negative = cytotoxicity [4]	Potency [5]	outcome [6]	Potency [7]	Potency [8]	Potency [9]	Potency [10]	Potency [11]	Potency [12]	Potency [13]	Potency [14]	Potency [15]	max response [16]	max response [17]	activity change % (negative = inhibition) [18]	activation [19]	max response [20]
CC(=O)CC(=O)Nc1ccccc1	> 92 µM (inactive)	> 92 µM (inactive)	inactive	-10.9% (inactive)	inactive	inactive	inactive	inactive	inactive	inactive	inactive	inactive	inactive	inactive	inactive	10.1% and 20.6%	-1.7% (inactive) and -15.3% (inactive)	8.7% (inactive) and 11% (inactive)	1.24% (inactive) and 1.64% (inactive)	8.9% (inactive) and 1.01% (inactive)
Cc1ccc(N)cc1[N+](=O)[O-]	> 92 µM (inactive)	> 92 µM (inactive)	inactive	-8.48% (inactive)	inactive	inactive	–	inactive	inactive	inactive	inactive	inactive	inactive	inactive	inactive	-2.06%	-2.5% (inactive)	-24.5% (inactive)	0.886% (inactive)	-0.278% (inactive)
CC(=O)c1ccc(Cl)c(Cl)c1Cl	> 92 µM (inactive)	> 92 µM (inactive)	–	-12.1% (inactive)	inactive	inactive	inactive	inactive	inactive	inactive	inactive	inactive	inactive	inactive	inactive	-2.76%	5.75% (inactive)	-12.3% (inactive)	-0.636% (inactive)	-2.86% (inactive)
Cc1cc2nc(N)sc2cc1C	> 92 µM (inactive)	–	–	–	–	inactive	inactive	inactive	inactive	inactive	inactive	inactive	inactive	inactive	inactive	0.388%	9.41% (inactive)	-0.19% (inactive)	–	–
C=Cc1cccc(C)c1	> 92 µM (inactive)	> 92 µM (inactive)	–	-2.59% (inactive)	inactive	inactive	inactive	inactive	inactive	inactive	inactive	inactive	inactive	inactive	inactive	-7.34%	-5.75% (inactive)	-8.39% (inactive)	-0.0469% (inactive)	3.54% (inactive)
